UbGFP stabilizer – ubiquitin-GFP accumulation via proteasome inhibition; Ubiquitin-GFP reporter cells, proteasome inhibition, GFP fluorescence; response scale: untreated = 0%, 10 µM MG-132 = 100%; Potency, µM (titrated, usually from 45.9 µM), inactives show top-dose activation (GFP accumulation), most hits filed as activators; 67,000 tested, under 10 active; AID 526; active = well fitted activation curve with a large enough effect, not every such curve was filed as active; inconclusive = small, poorly fitted or top-dose-only effect, or another doubt; inactive = no such curve, though single readings can be large or run the other way; note: potency is the fitted concentration of half-maximal effect
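Reporter cells (U2OS, ubiquitin-G76V-GFP fusion) are plated overnight, then treated 4 hr at 37 °C with compound titrations from 46 uM down to 2.9 nM. Activity is scaled against untreated cells and 10 uM MG-132.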
HBB splicing – modulators of hemoglobin beta chain splicing; HBB splicing reporter cell assay, activation; EGFP reporter with mutant IVS2-654 intron; response scale: normalised to 500 nM splice-correcting PNA; Potency, µM (titrated, usually from 46.1 µM), for inactives: top-dose activation, most hits filed as activators; hit rate 0.06% among 65,000; AID 925; note: potency is the fitted concentration of half-maximal effect; 0% is about no effect
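HeLa cells stably expressing EGFP interrupted by mutant beta-globin intron 2 (IVS2-654), 500/well in 2% FCS. Treated with compound for 2 days at 37C. Splicing correction scored as total well GFP intensity (488 nm excitation, 500-520 nm emission); 500 nM antisense PNA served as control.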
HEK293 cAMP ctrl – parental HEK293 cAMP activation (counter-screen); hit rate 2.5% among 73,000; parental HEK293 CNG cAMP sensor, membrane potential fluorescence; Potency, µM (doses to about 57.1 µM), for inactives: top-dose activation, most hits filed as activators; note: potency is the fitted concentration of half-maximal effect; % of control where 0% means no effect; nearly all actives have a fitted effect of over 55% in size
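Counterscreen for endogenous-receptor signalling: CNG-channel HEK 293 cells report cAMP rise by membrane depolarization. After 60 min dye equilibration with 100 uM RO 20-1724, compounds incubated 30 min before bottom-read fluorescence at 590 nm.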
TSHR agonist – TSH receptor (human) agonism; P16473; HEK293-CNG-TSHR cells (CNG channel as cAMP sensor), membrane potential dye, cAMP; Potency, µM (top dose mostly 57.1 µM), for inactives: top-dose activation, hits mostly activators; hit rate 0.48% among 73,000; active = well fitted activation curve with a large enough effect in the main read-out, with a control signal flat, not every such curve was filed as active; inconclusive = small, poorly fitted or top-dose-only effect, or a change in a side signal; inactive = no such curve, though single readings can be large or run the other way; % of control where 0% means no effect;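 note: the control signal comes from parental cells without the receptor; potency is the fitted concentration of half-maximal effect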
Target sequence (P16473 whole entry, looked up): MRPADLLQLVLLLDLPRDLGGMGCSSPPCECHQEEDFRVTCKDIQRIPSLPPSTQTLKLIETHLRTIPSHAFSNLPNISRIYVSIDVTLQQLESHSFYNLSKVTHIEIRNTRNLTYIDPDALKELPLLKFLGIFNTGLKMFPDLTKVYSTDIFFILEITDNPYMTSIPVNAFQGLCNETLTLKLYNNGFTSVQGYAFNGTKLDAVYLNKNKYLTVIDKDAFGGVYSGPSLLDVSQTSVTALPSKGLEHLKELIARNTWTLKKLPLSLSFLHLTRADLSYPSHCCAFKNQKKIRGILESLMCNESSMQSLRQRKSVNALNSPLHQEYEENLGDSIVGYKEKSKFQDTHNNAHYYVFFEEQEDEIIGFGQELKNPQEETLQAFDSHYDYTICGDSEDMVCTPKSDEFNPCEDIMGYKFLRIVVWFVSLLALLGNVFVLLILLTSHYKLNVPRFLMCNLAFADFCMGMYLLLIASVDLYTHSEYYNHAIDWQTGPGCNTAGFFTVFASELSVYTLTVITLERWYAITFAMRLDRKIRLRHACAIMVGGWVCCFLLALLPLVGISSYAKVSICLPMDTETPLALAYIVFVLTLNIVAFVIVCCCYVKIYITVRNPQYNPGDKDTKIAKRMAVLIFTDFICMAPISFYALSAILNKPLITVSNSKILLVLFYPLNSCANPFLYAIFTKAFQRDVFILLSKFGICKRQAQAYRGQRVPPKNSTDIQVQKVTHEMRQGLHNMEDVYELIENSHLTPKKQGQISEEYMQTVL
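cAMP rise detected as CNG-channel membrane depolarization by fluorescent dye (emission 590 nm), 30 min after compound, following 60 min dye loading containing 100 uM RO 20-1724 at room temperature. Cells: TSHR/CNG HEK 293, with parental CNG HEK 293 as control.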
Epigenetic mod – derepresses silenced GFP locus in mouse C127i cells; hit rate 0.09% among 68,000; mouse C127i GFP locus derepression, cytometry, 30 h; Potency, µM (series often up to 46.1 µM), for inactives: at the highest dose GFP derepression (activation); note: % of control where 0% means no effect
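Read-out is the number of GFP-positive cells, scored as fluorescent objects 20 to 120 um wide, reflecting derepression of a silenced CMV-GFP reporter in murine C127i cells after 30 h compound exposure at 37 C.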
ERK AVP block – inhibitors of vasopressin-stimulated ERK signaling pathway; Potency, µM (top dose mostly 57.5 µM), for the others: at the highest dose activity, negative = inhibition, hits mostly inhibitors; HEK293-V1b, vasopressin-stimulated pERK AlphaScreen; hit rate 0.99% among 72,000; note: potency is the fitted concentration of half-maximal effect; % is set by controls: 0 for no effect and ±100 for the full control effect; nearly all actives have a fitted effect of over 55% in size
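HEK293 cells stably expressing V1b receptor, seeded overnight in 1% FBS, were treated with compounds for 30 min at 37C, then stimulated 5 min with 25 nM vasopressin; phospho-ERK read by AlphaScreen SureFire after lysis.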
Numbers without * were called inactive; ? = inconclusive; . = no result shown; [ ] = another dose, or the depositor's remark. Rows were chosen to be rich in hits. Some 3.8% of all compounds tested hit in one or more screens of this group. Unless noted, calls come from the whole dose curve; as a rule, active = well fitted curve in the direction sought with a large enough effect; inconclusive = small, poorly fitted or top-dose-only effect, or another doubt; inactive = no such curve, though single readings can be large; an effect the other way counts as inactive or inconclusive.

SMILES	UbGFP stabilizer	HBB splicing	HEK293 cAMP ctrl	TSHR agonist	Epigenetic mod	ERK AVP block
COc1ccccc1CNc1ncncc1-c1ccccc1Cl	-6%	0%	?	?	-3%[9.22 µM]	-16%
COc1ccccc1-c1ccc2ncnc(N3CCOCC3)c2c1	1%	-1%	?	?	2%[9.22 µM]	10µM*
CC(C)C(NC(=O)c1ccccc1NC(=O)c1ccco1)C(=O)O (stereo not given)	4%	0%	32µM*	?	2%	21%
OC[C@H]1O[C@@H](n2cnc3cncnc32)[C@H](O)[C@@H]1O	.	.	.	.	.	-1%
Cc1ccnc(N2CCC(C(=O)Nc3cccc(C(F)(F)F)c3)CC2)n1	-3%	.	20µM*	?	-5%	4%
Cc1ccc(OCC(O)Cn2c(=N)n(CCN3CCCCC3)c3ccccc32)cc1 (stereo not given)	.	4%[0.369 µM]	?	?	3%	-26%
COC1C(O)CC(=O)OC(C)C/C=C/C=C/[C@@H](OC2CCC(N(C)C)C(C)O2)C(C)C[C@@H](CC=O)[C@@H]1O[C@H]1OC(C)[C@H](O[C@@H]2C[C@@](C)(O)C(O)C(C)O2)C(N(C)C)C1O (stereo not given in full)	.	.	.	.	.	6%
COc1ccccc1OCC(O)Cn1c(=N)n(Cc2ccccc2)c2ccccc21 (stereo not given)	3%	-3%[57.5 µM]	?	?	2%	-9%
Cc1ccc(S(=O)(=O)Nc2ccccc2C=O)cc1	-3%[9.17 µM]	0%[9.22 µM]	-16%[11.4 µM]	-12%[11.4 µM]	0%[9.22 µM]	1%[11.5 µM]
CN1CCN(c2cc3c(c4c2[nH]c2ccccc24)C(=O)CC(C)(C)C3)CC1	0%	-1%	-5%	12%	.	32µM*
Cn1c(=O)n(CCc2ccccc2)c(=O)c2c1nc1n2CCCN1Cc1ccccc1	0%	9%[0.369 µM]	-5%	-15%	2%	?
Cc1ccc2c(c1)N(CC(=O)N(Cc1ccc3c(c1)OCO3)CC1CCCO1)C(=O)C(C)O2 (stereo not given)	3%	.	20µM*	?	4%	0%
COc1cccc(C(=O)Nc2cccc(-c3nc4ncccc4o3)c2C)c1	0%	-2%	16µM*	?	-3%	-15%
O=C(CCN1CCN(c2ccc(Cl)cc2)CC1)Nc1ccccc1F	-3%	-1%[57.5 µM]	25µM*	?	0%	-16%
COC(=O)c1ccc(CN2[C@@H]3C[C@@H](O)CC[C@@H]3C[C@H]2C(=O)OC)cc1	.	.	.	.	.	8%
COC(=O)c1[nH]c2cc(OC)ccc2c1NC(=O)CN1CCC(C(N)=O)CC1	.	.	.	.	6%[20.6 µM]	.
COc1cccc(NC(=O)c2ccccc2-c2nc(-c3cccc(C)c3)no2)c1	7%	6%[1.84 µM]	16µM*	?	0%	-19%
COc1cc(C2Nc3cccc4cccc(c34)N2)ccc1OC(C)=O	-2%	0%[57.5 µM]	1.3µM*	?	3%	-15%
CC(C)CO/N=C1/C[C@@H](O)[C@@H](O)[C@@H]2[C@@H]3C(=O)N(C[C@@H]4CCCO4)C(=O)[C@H]3CC[C@H]12	.	4%[9.22 µM]	-1%[11.4 µM]	-2%[11.4 µM]	.	14%[11.5 µM]
COC(=O)[C@@]1(Cc2ccc(OC)cc2)[C@H]2c3cc(C(=O)N(C)C)n(Cc4ccsc4Br)c3C[C@H]2CN1C(=O)c1ccccc1	.	0%	6.3µM*	?	.	0%
Cc1ccc(-n2ncc3c(NCCCn4ccnc4)ncnc32)c(C)c1	-14%	0%	1.6µM*	?	.	.
CC(C)c1cccc2nc3c(c([Si](C)(C)C(C)(C)C)c12)Cn1c-3cccc1=O	.	2%	19%	14%	.	30%
CCN(CC)CCCC(C)Nc1nc(C)cc(Nc2ccc3nc(C)cc(N)c3c2)n1 (stereo not given)	.	0%	9%	-3%	.	1%
CCC[C@@H]1C[C@@]1(CCC)C(NC(=O)OCc1ccccc1)c1ccc(-c2ccccc2)cc1 (stereo not given in full)	.	-1%	8%	-11%	.	41%
CC(=O)Oc1ccc(/C=C\C(=O)C[C@@H]2O[C@@H](Oc3cc(OC(C)=O)c4c(c3)O[C@@H](c3ccc(OC(C)=O)cc3)CC4=O)[C@H](OC(C)=O)[C@H](OC(C)=O)[C@@H]2OC(C)=O)cc1	-3%	.	-5%	-5%	-5%[9.22 µM]	.
